# PubChem BioAssay (EPA / NIEHS)
# Activity calls are given as the source filed them. Rule for the calls: active = hit-call score of the fitted dose curve at least 0.9, where 1 is the maximum; inactive = score below 0.9.
# Target: Hepatocyte nuclear factor 3-beta (Homo sapiens) (UniProt Q9Y261)
# Assay: ATG_FoxA2_CIS: Attagene CIS-FACTORIAL HepG2 Assay for human Forkhead box A2 (FOXA2) (AID 2282942)
# Settings: HepG2 cis-reporter transcription factor activity, 24 h; actives raise or lower the signal
# Experimental: ATG_CIS is a cell-based, multiplexed-readout assay that uses HepG2, a human liver cell line, with measurements taken at 24 hours after chemical dosing in a 24-well plate.ATG_FoxA2_CIS is one of 52 assay component(s) measured or calculated from the ATG_CIS assay. It is designed to make measurements of mRNA induction, a form of inducible reporter, as detected with fluorescence intensity signals by Reverse transcription polymerase chain reaction (RT-PCR) and Capillary electrophoresis technology.Data from the assay component ATG_FoxA2_CIS was analyzed into 1 assay endpoint. This assay endpoint, ATG_FoxA2_CIS, was analyzed with bidirectional fitting relative to DMSO as the negative control and baseline of activity. Using a type of inducible reporter, measures of mRNA for gain or loss-of-signal activity can be used to understand the reporter gene at the transcription factor-level as they relate to the gene FOXA2. Furthermore, this assay endpoint can be referred to as a primary readout, because this assay has produced multiple assay endpoints where this one serves a reporter gene function. To generalize the intended target to other relatable targets, this assay endpoint is annotated to the dna binding intended target family, where the subfamily is forkhead box protein.
# Human liver HepG2 cells are transiently transfected with multiple reporter transcription units (MRTUs) in 6-well plates using FuGene 6 reagent (Roche; 3 ml FuGene/1 mg DNA). The MRTU constructs are regulated by a cis-regulating element (promoter). […] A major difference between the CIS and TRANS system is that in CIS activities of endogenous TFs are measured, whereas the TRANS assay evaluates changes in activities of exogenous, chimeric NR-Gal4 proteins. […] At the end of 24 hour incubation, total RNA was isolated using TriZol reagent (Invitrogen). The isolated RNA is then reverse-transcribed using oligo(dT) primer and Mo-MLV reverse transcriptase (Invitrogen) with DNAse I (Ambion) treatment for 30 min. The one-tenth of the produced cDNA was amplified by PCR using Taq DNA polymerase (Invitrogen) and two reporter sequence-specific primers. The PCR products were fluorescently labeled by primer extension with 6-arboxyfluorescein (6-FAM) 5'-labeled reporter sequence-specific primer (2 min at 95 C, 20 s at 68 C and 10 min at 72 C) and these products were digested with 5U of HpaI (New England Biolabs) for 2h at 37 C. The fragments were purified using Qiaquick PCR columns (Qiagen), analyzed on an ABI 3130xL genetic analyzer (Applied Biosystems) with peak positions identified by using a set of X-rhodamine (ROX)-labeled MapMarker1000 molecular weight standards (BioVentures). The raw capillary electrophoresis data was processed using Attagraph software (Attagene).
# Sequence of Hepatocyte nuclear factor 3-beta (Homo sapiens) (Q9Y261 whole entry, looked up): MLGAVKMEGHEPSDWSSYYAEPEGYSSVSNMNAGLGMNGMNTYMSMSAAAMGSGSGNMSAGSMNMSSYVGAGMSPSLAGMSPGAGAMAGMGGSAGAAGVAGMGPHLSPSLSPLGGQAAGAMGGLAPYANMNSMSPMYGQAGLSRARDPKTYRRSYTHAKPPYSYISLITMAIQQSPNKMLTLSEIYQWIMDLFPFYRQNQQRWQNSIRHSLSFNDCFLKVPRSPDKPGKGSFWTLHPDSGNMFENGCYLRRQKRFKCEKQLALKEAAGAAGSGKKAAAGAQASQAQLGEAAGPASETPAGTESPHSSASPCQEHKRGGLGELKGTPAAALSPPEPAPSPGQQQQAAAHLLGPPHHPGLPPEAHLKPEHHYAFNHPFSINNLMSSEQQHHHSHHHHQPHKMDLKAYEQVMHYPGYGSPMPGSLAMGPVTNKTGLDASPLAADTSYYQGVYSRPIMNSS
SMILES,outcome,AC50
CCC(=O)OC(C)c1ccccc1 (stereo not given),inactive,
C[C@]12CC[C@H]3C(=CCc4cc(O)ccc43)[C@@H]1CCC2=O,inactive,
OCC1CCCO1 (stereo not given),inactive,
CCCCCC/C=C/CCCCCCCC(=O)O,inactive,
NS(=O)(=O)C(F)(F)C(F)(F)C(F)(F)C(F)(F)C(F)(F)C(F)(F)F,inactive,
CCOC(=O)CC(=O)C(F)(F)C(F)(F)F,inactive,
COCCOCCC[Si](C)(O[Si](C)(C)C)O[Si](C)(C)C,inactive,
Cc1ccc2c(c1)OCC(=O)CO2,inactive,
OCC(O)CC(F)(F)C(F)(F)C(F)(F)C(F)(F)C(F)(F)C(F)(F)C(F)(F)C(F)(F)F (stereo not given),inactive,
CCOCOCC,inactive,
C=CC(=O)OCC(F)(F)C(F)(F)C(F)(F)COC(=O)C=C,inactive,
O=S(=O)(Cl)C(F)(F)C(F)(F)C(F)(F)C(F)(F)C(F)(F)C(F)(F)C(F)(F)C(F)(F)F,inactive,
O=c1[nH]cccc1O,inactive,
O=C1c2c(O)ccc(Nc3ccc(CCO)cc3)c2C(=O)c2c([N+](=O)[O-])ccc(O)c21,inactive,
Cc1ccc(O)cn1,inactive,
CCN(CC)c1ccc(N=Nc2ccccc2)cc1,,26.9 µM (active)
CSc1ccc(Cl)cc1,inactive,
C[Si](C)O[Si](C)C,inactive,
CCCCC(CC)COC(=O)c1ccc(N(C)C)cc1 (stereo not given),inactive,
COc1ccccc1C=O,inactive,

SMILES,outcome,AC50
CC(C)(C)c1cc(CCC(=O)OCC(COC(=O)CCc2cc(C(C)(C)C)c(O)c(C(C)(C)C)c2)(COC(=O)CCc2cc(C(C)(C)C)c(O)c(C(C)(C)C)c2)COC(=O)CCc2cc(C(C)(C)C)c(O)c(C(C)(C)C)c2)cc(C(C)(C)C)c1O,inactive,
O=C(O)CCC(F)(F)C(F)(F)C(F)(F)F,inactive,
OCC(O)CC(F)(F)C(F)(F)C(F)(F)C(F)(F)F (stereo not given),inactive,
OCCCC(F)(F)C(F)(F)C(F)(F)C(F)(F)C(F)(F)C(F)(F)C(F)(F)C(F)(F)F,inactive,
CCOC(=O)C1CC(=O)C(=C(O)C2CC2)C(=O)C1 (stereo not given),inactive,
Nc1cccnc1N,inactive,
Cc1ccc(O)c(-n2nc3ccccc3n2)c1,inactive,
OC(O)C(F)(F)C(F)(F)F,inactive,
O=C=Nc1cccc2c(N=C=O)cccc12,inactive,
CC(=O)CCC(C)C,inactive,
O=C(O)C(F)(F)C(F)(F)C(F)(F)OC(F)(C(F)(F)F)C(F)(F)F,inactive,
CCCCOC(=O)[C@H](C)O,inactive,
C#CC(O)CCC (stereo not given),inactive,
O=C1C=CC(=O)N1c1ccccc1,inactive,
O=C1OC(=O)c2ccc3c4c(ccc1c24)C(=O)OC3=O,inactive,
CO[Si](CCCOCC1CO1)(OC)OC (stereo not given),inactive,
FC(F)(F)C(F)(F)C(F)(F)C(F)(F)C(F)(F)C(F)(F)CC[Si](Cl)(Cl)Cl,inactive,
CCCCCCCCn1sc(Cl)c(Cl)c1=O,,8.19 µM (active)
O=C(O)C(F)(F)C(F)(F)C(F)(F)C(F)(F)C(F)(F)C(F)(F)C(F)F,inactive,
FC(F)(F)C(F)(F)C(F)(F)CC1CO1 (stereo not given),inactive,
